Among all 410,000 compounds or so, about 7,200 (1.8%) were called active. Not shown: some 7% with an inconclusive outcome. The call rests on the fitted dose curve; in most records, active means well fitted activation curve with a large enough effect; inconclusive means small, poorly fitted or top-dose-only effect, or another doubt; inactive means no such curve, though single readings can be large or run the other way. Only a selection was taken, and actives are over-represented in it overall.
Assay: qHTS of TDP-43 Inhibitors; further: nearly all actives have a fitted effect of over 50% in size; on growth rescue (activation): % of control where 0% means no effect
Details: TDP-43 expressing yeast growth rescue, BacTiter-Glo, 24 h; series mostly up to 46.1 µM; growth rescue (activation): at the top concentration
Description: The goal of this project is to identify new chemical probes capable of reversing the toxicity associated with TDP-43 which is associated with frontotemporal lobar degeneration and amyotrophic lateral sclerosis. These compounds will provide a complementary approach to deciphering the tangled mechanisms of toxicity and protection that we have uncovered through genome-wide genetic screens and are beginning to uncover in a large-scale proteomics analysis with mass spectroscopy.
To this end, a miniaturized assay was developed to be screened against the Molecular Libraries Small Molecule Repository (MLSMR) to discover TDP-43 inhibitors. Please note that in the set-up this yeast-based assay compounds that inhibit as TDP-43, have a read-out as activators.
NIH Chemical Genomics Center [NCGC]
NIH Molecular Libraries Probe Centers Network [MLPCN]
Assay Submitter (PI): Susan Lindquist, Whitehead Institute/MIT
Dispense 2.5 microL yeast galactose medium per 1536-well plate, pin compound, dispense 2.5 microL TDP-43 expressing yeast in galactose medium at OD600=0.02 (pregrown in raffinose medium to mid-log phase) per well, incubate for 24 hr at 30 deg C, and cell growth will be measured using 5 microL of Bactiter/Glo reagent to entire plate and read using Luminescence Protocol in ViewLux.
Potency means the concentration at half of the fitted maximal effect.

Row | SMILES | growth rescue (activation) | Potency
1 | O=C(CCC(=O)N1C[C@H]2C[C@@H](C1)c1cccc(=O)n1C2)NCc1ccccc1C(F)(F)F | 17.2% (inactive) | –
2 | c1cc2c(c(NC3=NCCCS3)c1)CCCC2 | 5.1% (inactive) | –
3 | COC(=O)C1=C(c2ccc(F)cc2OCc2ccccc2)C[C@@H]2CC[C@H]1N2C(=O)NCc1ccc2[nH]ccc2c1 | 4.65% (inactive) | –
4 | ClC(Cl)(Cl)c1ccccc1 | 20.2% (inactive) | –
5 | Cc1ccc([C@H]2C[C@H](O)[C@@H](n3cc(COC(=O)c4ccccc4)nn3)CN2C(=O)C2CCCCC2)cc1 | 11.7% (inactive) | –
6 | CC1CNCCN1c1ccc(Cl)cc1 (stereo not given) | -10.5% (inactive) | –
7 | CCOC(=O)[C@]12Cc3cc(OC)ccc3[C@H]1N(C(C)C)C(=O)c1ccccc12 | -64.3% (inactive) | –
8 | O=C(Nc1ccc(Cl)cc1C(=O)c1ccccc1)c1cc(Cl)cc(Cl)c1 | -4.61% (inactive) | –
9 | Nc1ccc(Cc2ccc(N)c(Cl)c2)cc1Cl | – | 12.6 µM (active)
10 | O=c1c2ccccc2nc(CBr)n1-c1ccc(Cl)cc1 | -19.6% (inactive) | –
11 | c1cc2c(cc1[C@H]1OC[C@H]3[C@@H]1CO[C@@H]3c1ccc3c(c1)OCO3)OCO2 | – | 11.2 µM (active)
12 | O=C(C1CCN(S(=O)(=O)c2ccc(Br)s2)CC1)N1CCN(c2ccccc2)CC1 | 0% (inactive) | –
13 | NC(=O)Cn1cc(C(=O)c2ccccc2F)c2ccccc21 | 15.2% (inactive) | –
14 | CC(C)Oc1ccc(NC(=O)c2cc3ccccc3o2)cc1 | -11.1% (inactive) | –
15 | COC(=O)C1=C(c2ccc(F)cc2OCc2ccccc2)C[C@@H]2CC[C@H]1N2C(=O)NCc1ccc(OC)c(OC)c1 | 19.4% (inactive) | –
16 | Cc1ccc(-c2nc3ccccc3c(=O)n2-c2ccc(Br)cn2)cc1 | 3.11% (inactive) | –
17 | COC(=O)C1=C(c2ccccc2OCc2ccccc2)C[C@@H]2CC[C@H]1N2C(=O)NCc1ccc(OC)cc1 | – | 35.5 µM (active)
18 | O=C1/C(=C\c2ccc3c(c2)OCO3)N2CCC1CC2 | -14.1% (inactive) | –
19 | Cc1cccc(Cn2cccc(C(=O)Nc3ccc4c(c3)OCCO4)c2=O)c1 | 17% (inactive) | –
20 | CCOC(=O)C1CN(C)CCC1=O (stereo not given) | 5.32% (inactive) | –
21 | O=c1[nH]c2ccccc2n1C1CCN(C(c2ccccc2)c2nnnn2Cc2ccccc2)CC1 (stereo not given) | 0% (inactive) | –
22 | COc1ccc(CNCCc2ccc3c(c2)OCO3)c(OC)c1OC | 0.202% (inactive) | –
23 | Oc1cc2c(cc1CN1CCN(c3ccccc3)CC1)OCO2 | -5.52% (inactive) | –
24 | CN(C(=O)c1cccc(NC(=O)Cc2cccc([N+](=O)[O-])c2)c1)C1CCCCC1 | -14.5% (inactive) | –
25 | CC(C)N(CC#CCC1(O)c2ccccc2-c2ccccc21)C(C)C | -17.2% (inactive) | –
26 | CC12CCC3C(CCC4CC(=O)CCC43C)C1CC(=NO)C2=O (stereo not given) | – | 15.8 µM (active)
27 | O=C(Cc1ccc(Cl)cc1)NCCN1CCN(C(=O)Cc2ccc(Cl)cc2)CC1 | -16.1% (inactive) | –
28 | C[N+]1(C)CCOC(O)(c2ccc(-c3ccc(C4(O)C[N+](C)(C)CCO4)cc3)cc2)C1 (stereo not given) | – | 5.01 µM (active)

Row | SMILES | growth rescue (activation) | Potency
29 | Cc1ccc(NC(=O)N(Cc2ccc3c(c2)OCO3)C2CCN(Cc3ccccc3)CC2)cc1F | 0.85% (inactive) | –
30 | C[C@]12CCC3C(CC[C@H]4[C@H](O)[C@H](O)CC[C@]34C)C1CCC2=O (stereo not given in full) | 9.92% (inactive) | –
31 | Cc1cc(N2C(=O)C3CCCN3C2c2ccc(Cl)c(Cl)c2)no1 (stereo not given) | 16.4% (inactive) | –
32 | c1ccc(CC2CCCCN2)cc1 (stereo not given) | 1.64% (inactive) | –
33 | Cc1nc2ccccc2c(=O)n1-c1ccc(Cl)cc1Cl | – | 15.8 µM (active)
34 | O=C(NC1CCCCC1)N1Cc2cc(N3CCCCC3)ccc2-n2nncc2C1 | 8.16% (inactive) | –
35 | CCOC(=O)c1cccc(C2=C(CNC(=O)c3ccncc3)[C@H]3CC[C@@H](C2)N3Cc2ccccc2)c1 | 16.2% (inactive) | –
36 | Cn1c(C(=O)N2CCC(C(=O)N3CCC4(CC3)OCCO4)CC2)cc2sccc21 | -14.1% (inactive) | –
37 | N#Cc1ccc(Cn2cc(C(=O)c3ccco3)c3ccccc32)cc1 | – | 17.8 µM (active)
38 | CNCC[C@H](Oc1ccc(C(F)(F)F)cc1)c1ccccc1 | 13.1% (inactive) | –
39 | COc1ccc(-n2nnnc2C(c2cccc3ccccc23)N2CCC(n3c(=O)[nH]c4ccccc43)CC2)cc1 (stereo not given) | 19.2% (inactive) | –
40 | O=c1c2ccccc2nc(-c2ccc(Cl)cc2Cl)n1-c1ccncc1 | 3.25% (inactive) | –
41 | Cc1ccc(-n2c(C)cc(/C=C3\C(=O)NC(=O)N(C)C3=O)c2C)cc1C | 15.2% (inactive) | –
42 | c1ccc(-c2nnc(SCc3nc4ccccc4[nH]3)o2)cc1 | – | 12.6 µM (active)
43 | c1cc2c(cc1CCNC1CCCCCC1)OCO2 | 3.13% (inactive) | –
44 | C[C@@H]1C[C@@H]2O[C@H]2/C=C\C=C\C(=O)Cc2c(Cl)c(O)cc(O)c2C(=O)O1 | – | 11.2 µM (active)
45 | COc1cccc(C(c2nnnn2-c2ccc3c(c2)OCCO3)N2CCC3(CC2)C(=O)NCN3c2ccccc2)c1OC (stereo not given) | 27.4% (inactive) | –
46 | CCOC(=O)c1c(-c2ccccc2)oc2ccc(OC(=O)N(C)C)cc12 | 7.35% (inactive) | –
47 | COc1ccc(-c2nn(CCC#N)cc2C(=O)Nc2ccc(C(C)=O)cc2)cc1 | 0% (inactive) | –
48 | Cc1ccnc(-n2c(C)cc(/C=C3\C(=O)NC(=S)N(C)C3=O)c2C)c1 | – | 35.5 µM (active)
49 | Cc1cc(=O)oc2c(C)c(OCC(=O)N3CCN(Cc4ccc5c(c4)OCO5)CC3)ccc12 | -20.2% (inactive) | –
50 | Cc1ccc([C@H]2C[C@H](O)[C@@H](n3cc(COC(=O)c4ccccc4)nn3)CN2CC2CCCCC2)cc1 | 0% (inactive) | –
51 | O=c1[nH]c2ccccc2n1C1CCN(C(c2ccnc3ccccc23)c2nnnn2Cc2ccccc2)CC1 (stereo not given) | 10.3% (inactive) | –
52 | Cc1nn(-c2ccccc2)c(C)c1NC(=O)COC(=O)Cc1ccccc1 | 5.52% (inactive) | –
53 | Cc1cc(C=C2C(=O)NC(=O)NC2=O)c(C)n1-c1ccncc1 | 0% (inactive) | –
54 | COC(=O)C1=C(c2ccc(F)cc2F)C[C@@H]2CC[C@H]1N2C(=O)NC1CC1 | 13.1% (inactive) | –
55 | CCOc1ccc(S(=O)(=O)NCc2ccc3c(c2)OCO3)cc1C | – | 12.6 µM (active)

From PubChem BioAssay AID652104 (National Center for Advancing Translational Sciences (NCATS), 2013)
